Reference: PubChem BioAssay AID624330 (Southern Research Specialized Biocontainment Screening …, 2012)
About 2,100 (0.62%) of roughly 340,000 compounds were called active.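 How the source made its calls: active means first-screen hits whose inhibition reached a set limit at any dose in the follow-up dose series; inconclusive means inhibition above the set first-screen limit but never retested; inactive means the rest.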 A selection follows. Measured potencies and affinities stand elsewhere.

What follows are compounds tested against Rac GTPase-activating protein 1 (Homo sapiens) (UniProt Q9H0H5) (assay: blockers of MgcRacGAP-driven Rac1 GTP hydrolysis – biochemical, ADP Hunter fluorescence, primary and confirmatory, confirmation (AID 624330;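 further: fluorescence reports GDP produced by GAP-driven GTP hydrolysis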)). Settings: MgcRacGAP-stimulated Rac1 GTP hydrolysis, at 30 µM, hits give high values, GST-tagged Rac1 F28L mutant substrate.
Rac GTPase-activating protein 1 (Homo sapiens), sequence (Q9H0H5 whole entry, looked up): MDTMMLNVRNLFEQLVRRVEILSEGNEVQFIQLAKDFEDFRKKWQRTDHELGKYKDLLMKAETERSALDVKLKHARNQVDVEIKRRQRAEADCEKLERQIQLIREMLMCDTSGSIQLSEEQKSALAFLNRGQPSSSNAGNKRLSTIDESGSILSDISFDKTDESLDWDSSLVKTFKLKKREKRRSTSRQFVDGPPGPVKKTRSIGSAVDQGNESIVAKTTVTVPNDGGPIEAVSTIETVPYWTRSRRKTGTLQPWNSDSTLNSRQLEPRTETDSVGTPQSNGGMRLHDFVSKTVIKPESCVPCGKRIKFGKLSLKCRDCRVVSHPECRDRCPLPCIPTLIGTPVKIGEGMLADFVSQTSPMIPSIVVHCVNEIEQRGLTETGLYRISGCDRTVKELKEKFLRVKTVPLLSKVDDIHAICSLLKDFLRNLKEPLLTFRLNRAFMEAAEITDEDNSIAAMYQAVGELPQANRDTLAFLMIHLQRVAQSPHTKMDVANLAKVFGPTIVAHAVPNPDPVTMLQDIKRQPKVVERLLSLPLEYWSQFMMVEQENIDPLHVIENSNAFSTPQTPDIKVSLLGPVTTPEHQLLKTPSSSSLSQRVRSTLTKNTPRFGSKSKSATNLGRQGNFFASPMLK

inhibition, inactive:
COCC(=O)Nc1cc(C)cn(Cc2cccc(C(F)(F)F)c2)c1=O 3.75%
COc1ccc(CCNC(=O)c2[nH]c(C)c(C(C)=O)c2C)cc1 2.68%
CN(c1ccccc1)S(=O)(=O)c1cccc(NC(=O)CSc2ncn[nH]2)c1 5.76%
Cc1cc(Cl)ccc1OCC(=O)NCc1ccncc1 5.06%
COc1ccc(OC)c(C(=O)N2CCCC(Nc3ccc(F)cc3)C2)c1 (configuration not stated) 12.4%
O=C(c1ccccc1-c1ncc[nH]1)N1CCCC(Nc2ccc(F)cc2)C1 (configuration not stated) 2.49%
COc1ccc(NC2CCCN(C(=O)c3ccc(OC)cc3OC)C2)cc1 (configuration not stated) -1.47%
CC(C)c1ccc(NC2CCCN(C(=O)c3ccccc3-c3ncc[nH]3)C2)cc1 (configuration not stated) 8.99%
CC1CN(C(=O)CCNC(=O)c2ccc(Br)cc2)CC(C)O1 (configuration not stated) 3.26%
Cc1ccc(OCC(=O)O)c(-n2nc3ccccc3n2)c1 9.25%
Nn1c(-c2cccc(O)c2)nnc1-c1cccc(O)c1 -0.05%
CC(C)CC(=O)NC(=S)Nc1ccc(N2CCN(C(=O)c3cccs3)CC2)cc1 9.14%
COc1ccc(CNCC(=O)Nc2cccc(S(N)(=O)=O)c2)cc1 24.6%
COc1cccc(NC(=O)CNCc2ccccc2)c1 1.69%
COC(=O)c1ccc(CNCC(=O)Nc2ccc(C(=O)OC)cc2)cc1 -0.29%
COc1ccc(CCNCC(=O)Nc2ccc(OC(F)(F)F)cc2)cc1OC 28.8%
CN1CCN(NS(=O)(=O)c2ccc(Cl)s2)CC1 13.4%
CCn1c(SCC(=O)OCc2ccccc2)nc2c1c(=O)n(C)c(=O)n2C -1.89%
CC(=O)Nc1ccc(NC(=O)c2nccnc2C(=O)O)cn1 2.3%
O=C(C(c1ccccc1)C(O)(c1ccccc1)c1ccccc1)N1CCOCC1 (configuration not stated) -4.45%
CCNC(=S)N(CCc1c(C)[nH]c2ccccc12)Cc1cc(OC)c(OC)c(OC)c1 13.9%
O=C(CSC1=N/C(=C/c2ccc(Cl)c(Cl)c2)C(=O)N1c1ccccc1F)NC1CC1 6.1%
CN(C(=O)COC(=O)COc1ccc2ccccc2c1)c1ccccc1 5.73%
COc1ccc(OC)c(S(=O)(=O)N2CCC(C(=O)N(C)Cc3ccccc3)CC2)c1 13.1%
CCC(C)n1c(SCc2ccc([N+](=O)[O-])cc2)nc2ccsc2c1=O (configuration not stated) 2.36%
O=C(O)CCCn1c(=O)[nH]c2ccccc2c1=O 4.27%
CC1CCN(CCCn2c(=S)[nH]c3c(sc4ccc([N+](=O)[O-])cc43)c2=O)CC1 17.7%
CCC(C)n1c(=S)[nH]c2ccccc2c1=O (configuration not stated) 5.28%
COc1cccc(-c2cc3nc(C)cc(N4CCN(C(=O)c5ccoc5)CC4)n3n2)c1 13.9%
CCOc1ccc(/C=C(\C#N)C(=O)Nc2ccccn2)cc1 -0.14%
CCc1noc(C)c1C(=O)N1CCCC(N2CCN(c3cccc(Cl)c3)CC2)C1 (configuration not stated) 8.33%
C/C(=N\Nc1ccc([N+](=O)[O-])cc1)c1cccc(N)c1 1.82%
C/C(=N\Nc1ccc([N+](=O)[O-])cc1)c1ccc(C#N)cc1 -4.19%
O=C(NCc1ccc(F)cc1)C1CCC(=O)N1C1CCCCC1 (configuration not stated) -0.47%
COc1ccc(OC(=O)OCc2ccccc2)cc1 11.7%
COc1cc2c(cc1CNC[C@H]1O[C@@H](n3ccc(N)nc3=O)[C@H](O)[C@@H]1O)OCO2 6.09%
Cc1cc(CNC[C@H]2O[C@@H](n3ccc(N)nc3=O)[C@H](O)[C@@H]2O)no1 9.68%
C=CCNc1nnc(Cc2ccc(F)cc2)c(=O)[nH]1 4.71%
COc1cc2c(cc1NC(=O)c1cccc([N+](=O)[O-])c1)oc1ccccc12 1.77%
O=C(c1ccc(F)cc1)N1CCN(Cc2ccccc2)CC1 7.84%
OC(CN1CCN(Cc2ccccc2)CC1)c1ccc(F)cc1 (configuration not stated) -1.4%
c1ccc(CN2CCN(C(c3ccccc3)c3ccccc3)CC2)cc1 16.6%
CN(CC(=O)N1CCN(Cc2ccccc2)CC1)S(=O)(=O)c1ccc(F)cc1 -3.86%
COc1ccccc1C1CCN(C(=O)c2cnn(-c3ccccc3)c2C)CC1 12.4%
O=C(Nc1ccc([N+](=O)[O-])cc1NC(=O)c1ccccc1)c1ccccc1 2.42%
CCC(=O)Nc1ccccc1N1CCN(c2ccc(F)cc2)CC1 2.63%
CCSc1nc2ccc(N3C(=O)C4C5C=CC(C5)C4C3=O)cc2s1 (configuration not stated) -1.62%
CN1CCC(=O)N([C@H](CSc2ccc(Br)cc2)Cc2ccccc2)CC1 1.09%
COc1cc(OC)cc(C(=O)N2CCN(S(=O)(=O)c3ccc4c(c3)OCCO4)CC2)c1 9.94%
COc1cccc(/C(C)=N/Nc2ccc(S(=O)(=O)N3CCCCC3)cn2)c1 7.29%
C/C(=N\Nc1ccc(S(=O)(=O)N2CCCCC2)cn1)c1cccc(Br)c1 3.57%
CC(C)(C)OC(=O)NCCCC[C@H](NC(=O)c1nc[nH]c1C(=O)NC(c1ccccc1)c1ccccc1)C(=O)OC(C)(C)C 2.03%
CCN(C(=O)COC(=O)c1cccc(-n2cnnn2)c1)C1CCCCC1 11.8%
Cc1sc2ncn(CC(=O)N3CCN(c4ccccc4F)CC3)c(=O)c2c1S(=O)(=O)N1CCOCC1 2.91%
COc1cc([N+](=O)[O-])ccc1N 0.84%
Cc1cc([N+](=O)[O-])ccc1N -7.8%
Cc1ccc2c(N)c(C)ccc2c1 12.7%
COc1cc(NC(N)=S)c(OC)cc1Cl 10.5%
Cc1cc(Cc2ccc(N)c(C)c2)ccc1N 4.21%
COc1ccc(-c2nnc(N)s2)cc1OC 5.29%
COc1cc(Br)c(Br)cc1N -1.7%
Cc1ccc(C)c(N)c1 6.49%
